In PubChem BioAssay (NCATS):
Records with an inconclusive call do not appear. Calls of active or inactive are those of the source. Calls come from the whole dose curve; as a rule, active = well fitted curve in the direction sought with a large enough effect; inconclusive = small, poorly fitted or top-dose-only effect, or another doubt; inactive = no such curve, though single readings can be large; an effect the other way counts as inactive or inconclusive.

What was measured:
CRL-7250 = normal cell line; assay: Cytotoxic Profiling of Annotated Libraries Using Quantitative High-Throughput Screening (AID 1296008); conditions: Five cell lines viability, CellTiter-Glo ATP luminescence, 48-72 h; max response: active compounds read low; note: nearly all actives have a fitted effect of over 60% in size; for max response: % is set by controls: 0 for no effect and ±100 for the full control effect
Summary of the method: (§1)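 Cells exposed to compounds for 48 or 72 hr at 37 degrees Celsius. Viability read as ATP-coupled luminescence with CellTiter-Glo after 10 min at room temperature.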

HEK293 = assay: as above; conditions: Five cell lines viability, CellTiter-Glo ATP luminescence, 48-72 h; max response: active compounds read low
Summary of the method: as §1

HaCat = assay: as above; conditions: Five cell lines viability, CellTiter-Glo ATP luminescence, 48-72 h; max response: active compounds read low
Summary of the method: as §1

KB-3-1 = assay: as above; conditions: Five cell lines viability, CellTiter-Glo ATP luminescence, 48-72 h; max response: active compounds read low
Summary of the method: as §1

NIH3T3 = assay: as above; conditions: Five cell lines viability, CellTiter-Glo ATP luminescence, 48-72 h; max response: active compounds read low
Summary of the method: as §1

HEK293T = assay: qHTS assay to identify novel small-molecules to repurpose for Merkel cell carcinoma treatment (AID 1296009); conditions: MCC and control cell lines, CellTiter-Glo viability, 72 h; series mostly up to 44.8 µM; note: nearly all actives have a fitted effect of over 60% in size
Summary of the method: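 CellTiter-Glo luminescence after 72 hr compound exposure at 37 degree celsius gave cell viability. Libraries NPC and MIPE were run as 8- and 11-point dose responses; RLUs normalized to DMSO (negative) and no-cell (cytotoxicity) controls.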

C33A = assay: Primary qHTS to identify gynecologic anti-cancer compounds using libraries of approved drugs and bioactive compounds (AID 1345084); conditions: Gynecologic cancer cell panel viability, ATPlite luminescence, 48 h; series mostly up to 57.5 µM; note: % is set by controls: 0 for no effect and ±100 for the full control effect; nearly all actives have a fitted effect of over 55% in size
Summary of the method: (§2)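 Measured: luminescence after ATPlite addition (15 min, RT). Exposure: 48 h, 37 C, 5% CO2.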

CAOV3 = assay: as above; conditions: Gynecologic cancer cell panel viability, ATPlite luminescence, 48 h; series mostly up to 57.5 µM
Summary of the method: as §2

CASKI = assay: as above; conditions: Gynecologic cancer cell panel viability, ATPlite luminescence, 48 h; series mostly up to 57.5 µM
Summary of the method: as §2

Es-2 = assay: as above; conditions: Gynecologic cancer cell panel viability, ATPlite luminescence, 48 h; series mostly up to 57.5 µM
Summary of the method: as §2

HeLa = assay: as above; conditions: Gynecologic cancer cell panel viability, ATPlite luminescence, 48 h; series mostly up to 57.5 µM
Summary of the method: as §2

CCC[C@@H]1C[C@@H](C(=O)N[C@H](C(C)Cl)[C@H]2O[C@H](SC)[C@H](O)[C@@H](O)[C@H]2O)N(C)C1 (stereo partly drawn)
inactive: max response (CRL-7250) -2.55% | outcome (HEK293) | max response (HaCat) 1.16% | max response (KB-3-1) 7.07% | max response (NIH3T3) 3.25% | Potency (HEK293T) | Potency (C33A) | Potency (CAOV3) | Potency (CASKI) | Potency (Es-2) | Potency (HeLa)

Cc1ccc2c(c1)C=Cc1cc(C)ccc1C2c1cn(Cc2ccc(C(=O)Nc3nn[nH]n3)o2)c(=O)[nH]c1=S
inactive: outcome (CRL-7250) | outcome (HEK293) | max response (HaCat) -1.86% | outcome (KB-3-1) | max response (NIH3T3) -7.39% | Potency (HEK293T) | Potency (C33A) | Potency (CAOV3) | Potency (CASKI) | Potency (Es-2) | Potency (HeLa)

C=C1CC2C3(C)C(OC(C)=O)CC(=O)OC(C)(C)C3C(O)C(OC(C)=O)C2(C)C2C(=O)OC(C)C(=O)C12C (stereo not drawn)
inactive: max response (CRL-7250) -7.53% | outcome (HEK293) | max response (HaCat) -15.7% | max response (KB-3-1) 8.43% | max response (NIH3T3) -3.76% | Potency (HEK293T) | Potency (C33A) | Potency (CAOV3) | Potency (CASKI) | Potency (Es-2) | Potency (HeLa)

CC(O)(CC(=O)O)CC(=O)O[C@@H]1[C@@H](O)[C@H](OCCc2ccccc2)O[C@H](CO)[C@H]1O (stereo partly drawn)
inactive: max response (CRL-7250) -0.691% | outcome (HEK293) | max response (HaCat) -14.4% | max response (KB-3-1) 7.92% | max response (NIH3T3) 1.93% | Potency (HEK293T) | Potency (C33A) | Potency (CAOV3) | Potency (CASKI) | Potency (Es-2) | Potency (HeLa)

C[C@H]1[C@H](C)CC[C@]2(C(=O)O)CC[C@]3(C(=O)O)C(=CCC4[C@@]5(C)CC[C@H](O[C@@H]6O[C@H](C)[C@@H](O)[C@H](O)[C@H]6O)C(C)(C)C5CC[C@]43C)[C@H]12 (stereo partly drawn)
inactive: max response (CRL-7250) -5.62% | outcome (HEK293) | max response (HaCat) 2.99% | max response (KB-3-1) 1.93% | outcome (NIH3T3) | Potency (HEK293T) | Potency (C33A) | Potency (CAOV3) | Potency (CASKI) | Potency (Es-2) | Potency (HeLa)

C=Cc1cc(O)cc2nc(-c3ccc(O)c(F)c3)oc12
inactive: max response (CRL-7250) -4.59% | outcome (HEK293) | max response (HaCat) -8.75% | outcome (KB-3-1) | outcome (NIH3T3) | Potency (HEK293T) | Potency (C33A) | Potency (CAOV3) | Potency (CASKI) | Potency (Es-2) | Potency (HeLa)

C[C@@H]1CCC2C(C)(C)[C@H](O)CC[C@]2(C)[C@@]12Cc1c(O)cc3c(c1O2)CN(CCO)C3=O (stereo partly drawn)
inactive: max response (CRL-7250) -2.75% | outcome (HEK293) | max response (HaCat) 4.59% | max response (KB-3-1) 3.58% | max response (NIH3T3) 1.6% | Potency (HEK293T) | Potency (C33A) | Potency (CAOV3) | Potency (CASKI) | Potency (Es-2) | Potency (HeLa)

COc1cc(C2Oc3c(O)cc(CCCO)cc3C2CO)ccc1O[C@H]1O[C@H](C)[C@@H](O)[C@H](O)[C@@H]1O (stereo partly drawn)
inactive: max response (CRL-7250) 0.29% | outcome (HEK293) | max response (HaCat) 3.18% | outcome (KB-3-1) | max response (NIH3T3) -0.439% | Potency (HEK293T) | Potency (C33A) | Potency (CAOV3) | Potency (CASKI) | Potency (Es-2) | Potency (HeLa)

O=C(O)c1n[nH]c2c1C[C@H]1C[C@@H]21
inactive: max response (CRL-7250) -0.338% | outcome (HEK293) | max response (HaCat) 2.24% | max response (KB-3-1) 3.14% | max response (NIH3T3) -3.9% | Potency (HEK293T) | Potency (C33A) | Potency (CAOV3) | Potency (CASKI) | Potency (Es-2) | Potency (HeLa)

COc1c(C(CC(C)C)OC(C)=O)ccc(Oc2c(O)cc(C)cc2/C=C/C(C)=O)c1C(=O)O (stereo not drawn)
inactive: max response (CRL-7250) -10.2% | outcome (HEK293) | max response (HaCat) -7.86% | max response (KB-3-1) 3.96% | max response (NIH3T3) -18.3% | Potency (HEK293T) | Potency (C33A) | Potency (CAOV3) | Potency (CASKI) | Potency (Es-2) | Potency (HeLa)

CC1CCC2C(C)(C)C(O)CCC2(C)C12Cc1c(O)cc3c(c1O2)CN(C(CCC(N)=O)C(=O)O)C3=O (stereo not drawn)
inactive: max response (CRL-7250) 0.113% | outcome (HEK293) | max response (HaCat) 2.99% | max response (KB-3-1) 5.86% | max response (NIH3T3) -0.736% | Potency (HEK293T) | Potency (C33A) | Potency (CAOV3) | Potency (CASKI) | Potency (Es-2) | Potency (HeLa)

CC1(C)CCC2(C(=O)OC3OC(COC4OC(CO)C(O)C(O)C4O)C(O)C(O)C3O)CCC3(C)C(=CCC4C5(C)CCC(O)C(C)(C(=O)O)C5CCC43C)C2C1O (stereo not drawn)
inactive: outcome (CRL-7250) | outcome (HEK293) | max response (HaCat) 2.41% | outcome (KB-3-1) | max response (NIH3T3) 4.9% | outcome (HEK293T) inactive [at 9.27 µM] | activity change, negative = cytotoxicity (C33A) 2.23% [at 11.6 µM] | activity change, negative = cytotoxicity (CAOV3) 3.42% [at 11.6 µM] | activity change, negative = cytotoxicity (CASKI) 3.04% [at 11.6 µM] | activity change, negative = cytotoxicity (Es-2) 4.39% [at 11.6 µM] | activity change, negative = cytotoxicity (HeLa) -15.3% [at 11.6 µM]

CC1(C)CC[C@]2(C(=O)O)CC[C@]3(C)C(=CCC4[C@@]5(C)CC[C@H](O[C@@H]6O[C@H](C(=O)O)[C@@H](O)[C@H](O)[C@H]6O)C(C)(CO)C5CC[C@]43C)C2C1 (stereo partly drawn)
inactive: max response (CRL-7250) 4.13% | outcome (HEK293) | max response (HaCat) -0.619% | outcome (KB-3-1) | max response (NIH3T3) -4.92% | Potency (HEK293T) | Potency (C33A) | Potency (CAOV3) | Potency (CASKI) | Potency (Es-2) | Potency (HeLa)
